JMJD2A Tudor inh: inhibitors of human JMJD2A Tudor domain. 4.4% of 390,000 active. AlphaScreen JMJD2A-Tudor / H3K4me3 peptide binding. O75164. Potency, µM (highest dose often 114 µM), usual class: inhibitors; further: nearly all actives have a fitted effect of over 50% in size
HP1b chromo inh: inhibitors of HP1-beta chromodomain binding to methylated histone tails; P83916; AlphaScreen HP1-beta / biotin-H3K9me3 peptide binding; Potency, µM (doses to about 114 µM), hits mostly inhibitors; 0.56% of 390,000 active; further: nearly all actives have a fitted effect of over 70% in size
Target sequence (P83916 whole entry, looked up): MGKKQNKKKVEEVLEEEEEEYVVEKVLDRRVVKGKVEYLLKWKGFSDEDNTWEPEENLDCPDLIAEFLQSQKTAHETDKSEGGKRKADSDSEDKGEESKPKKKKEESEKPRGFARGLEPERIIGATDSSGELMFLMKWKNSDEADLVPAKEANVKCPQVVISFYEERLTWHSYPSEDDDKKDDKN
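Compound inhibition of the preformed complex between 50 nM HP1-beta and 50 nM biotinylated H3K9me3 peptide was read by AlphaScreen. Buffer was PBS pH 7.4 with 0.01% Tween-20. Incubations ran 30 min at room temperature, with 10 ug/mL donor/acceptor beads.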
Sfp PPTase inh: inhibitors of Bacillus subtilis Sfp phosphopantetheinyl transferase; Q9F4F7; Biochemical Sfp PPTase activity, qHTS; 3.5% of 310,000 active; Potency, µM, usual class: inhibitors;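 further: the enzyme is Sfp with the accession as filed and its product quenches rhodamine fluorescence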
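Buffer: 50 mM Hepes-Na pH 7.6, 10 mM MgCl2, 0.01% Nonidet P-40, 0.01% BSA. Enzyme 15 nM, pre-exposed to compound 15 min; substrates then added and fluorescence change tracked over 30 min.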
G9a inh: inhibitors of human histone lysine methyltransferase G9a; 8.8% of 350,000 active; G9a H3K9 monomethylation, AlphaScreen, 2 h; Q96KQ7; Potency, µM (highest dose often 102 µM), most hits filed as inhibitors; further: nearly all actives have a fitted effect of over 75% in size
Target sequence (Q96KQ7 913-1193 limits assumed): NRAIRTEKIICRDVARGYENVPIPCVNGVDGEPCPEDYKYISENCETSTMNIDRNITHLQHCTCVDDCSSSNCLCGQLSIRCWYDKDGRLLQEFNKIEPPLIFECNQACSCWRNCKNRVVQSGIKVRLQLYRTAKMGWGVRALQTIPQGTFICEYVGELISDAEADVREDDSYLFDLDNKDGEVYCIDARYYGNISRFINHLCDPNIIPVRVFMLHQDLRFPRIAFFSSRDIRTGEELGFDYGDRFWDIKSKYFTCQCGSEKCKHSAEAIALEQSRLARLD
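Readings reflect AlphaScreen signal from monomethyl-H3K9 antibody detection. HMT at 20 nM; substrate b-H3K9 500 nM; cofactor SAM 20 uM; 2 h RT reaction; compounds tested as titrations in qHTS with 15 min preincubation.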
BAZ2B inh: BAZ2B (human) inhibition; Q9UIF8; AlphaScreen BAZ2B-H3K14Ac peptide displacement; Potency, µM (series often up to 114 µM), actives largely listed as inhibitors; 4.4% of 360,000 active; further: nearly all actives have a fitted effect of over 60% in size
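Compounds, titrated to a top concentration of 110 uM, were incubated 30 min at room temperature with preformed BAZ2B/acetyl-K14 H3 peptide complex (50 nM each). Proximity signal was measured by AlphaScreen after 20 min with beads.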
Numbers stand for hits; 0 = inactive; ? = inconclusive; - = not tested or not shown; [ ] = remark or other dose. A selection: hits, their analogues and other compounds. The true share with any hit is near 12%. The call rests on the fitted dose curve; in most records, active means well fitted curve in the direction sought with a large enough effect; inconclusive means small, poorly fitted or top-dose-only effect, or another doubt; inactive means no such curve, though single readings can be large; an effect the other way counts as inactive or inconclusive.

SMILES	JMJD2A Tudor inh	HP1b chromo inh	Sfp PPTase inh	G9a inh	BAZ2B inh
Cc1cccc(C(=O)NN2S(=O)(=O)c3ccccc3S2(=O)=O)c1	0	0	50µM	7.1µM	-
Cc1nc(SCC(=O)N2CC(=O)Nc3ccccc32)nc(C)c1C	0	0	0	32µM	0
CCCOc1ccc(CNC(=O)CCCn2nc(C)c3sc4ccccc4c3c2=O)cc1	0	0	-	0	0
CCOc1ccccc1NC(=O)CSc1nc2cc(OC)c(OC)cc2c2nc(CCn3c(C)nc4ccccc43)nn12	0	0	-	0	-
O=C(NCCc1ccccc1)c1ccc(-c2ccccc2C(F)(F)F)o1	0	0	0	50.1µM	0
O=C1C=C(c2cccc(CO)c2)C[C@@H](c2ccc(F)cc2)C1	0	0	-	0[0.501 µM]	0
COc1ccc(NC(=O)c2cc(=O)c3ccc(C)c(C)c3o2)cc1Cl	0	0	-	0	0
CCCOc1ccc(-c2nc(C#N)c(NCC3CCCO3)o2)cc1 (configuration not stated)	?	0	0	70.8µM	50.1µM
CC(C)n1c(SCC(=O)N2CCCCC2)nc2c1c(=O)n(C)c(=O)n2C	0	0	0	0	0
CCOC(=O)c1[nH]c(C)c(/C(O)=C2\C(=O)C(=O)N(CCN3CCOCC3)C2c2cccs2)c1C (configuration not stated)	?	0	0	45µM	0
O=C(O)COc1ccccc1/C=N/NC(=O)c1ccncc1	-	-	50.1µM	0[12.7 µM]	-
Cc1cccc(C(=O)n2nc(-c3cccnc3)nc2NCc2ccc(F)cc2)c1	0	0	-	0	0
CC1NC(=O)NC1CCCCCC(=O)NCCc1ccccc1 (configuration not stated)	3.55µM	?	0	?	0.891µM
Oc1cccc2oc(=S)[nH]c12	?	0	-	-	-
C=CCOc1ccc(/C=C(\C#N)C(=O)Nc2ccccn2)cc1	0	0	0	0	0
C=CCOn1c(=O)c(-c2ccc(OC)c(OC)c2)[n+]([O-])c2ccccc21	89.1µM	0	56.2µM	8.91µM	0
CCCN(CCC)CCNC(=O)Cn1ncc2c([nH]c3ccc(C)cc32)c1=O	0	0	-	0	0
CCCCCCCCCCn1c2c(c(=N)c3c1CCC3)CCC2	0	0	28µM	0[12.7 µM]	0
CCCCN(C)C(=O)c1nc2ccccn2c1CN1CCN(c2ccccn2)CC1	0	0	0	-	0
Cc1cc(-c2nn3c(-c4ccccc4)nnc3s2)c2ccccc2n1	0	0	?	2.2µM	0
Cc1ccc(C(=O)Oc2oc(-c3ccco3)nc2C=Nc2ccccc2)cc1	-	-	45µM	28µM	0
Cc1ccc(NCCC(=O)c2cccs2)cc1	50.1µM	0	0	50.1µM	?
CC(C)(C)OC(=O)N[C@@H](Cc1ccccc1)c1nnc(S(=O)(=O)Cc2cccc(F)c2)o1	0	0	7.9µM	35µM	0
CCc1ccc(C(=O)c2cn(CC(=O)Nc3ccc(F)cc3)c3cc4c(cc3c2=O)OCO4)cc1	?	0	-	0	?
Cc1cc(C(=O)O)ccc1N/C=C1\CCCC(C)C1=O (configuration not stated)	0	0	0	?	0
SMILES	JMJD2A Tudor inh	HP1b chromo inh	Sfp PPTase inh	G9a inh	BAZ2B inh
CCC12CN3CC(C)(CN(C1)C3c1c(C)n(C)c3ccccc13)C2=O (configuration not stated)	0	0	-	0	0
Cc1ccc(C)c(N2CCN(C(=O)c3ccc(Cn4c(=S)[nH]c5ccc(N6CCOCC6)cc5c4=O)cc3)CC2)c1	0	0	0	39.8µM	?
CCN(Cc1nc2ccccc2c(=O)[nH]1)Cc1nc2ccsc2c(=O)[nH]1	0	0	0	0	0
CN1C2C=C3C(C#N)=C(N)C(C#N)(C#N)[C@@H](c4cccs4)C3C1CC2 (some centres not stated)	0	0	0	0[12.7 µM]	0
O=C(O)c1ccccc1-c1c2cc(Br)c(=O)c(Br)c-2oc2c(Br)c(O)c(Br)cc12	-	-	79µM	?	-
COc1cccc(-c2csc(N3CCN(C(=O)C4CCCCC4)CC3)n2)c1	?	0	?	14.1µM	?
Cc1nnc(SCc2nc3sc(C(=O)O)c(C)c3c(=O)[nH]2)s1	31.6µM	0	0	-	0
COc1ccc(C)cc1NC(=O)CCn1nc(C)cc1C	?	0	-	0	50.1µM
COc1ccc(OCCNc2cc(N3CCOCC3)ccc2[N+](=O)[O-])cc1	79µM	0	0	?	?
COCCn1c(=S)[nH]c2cc(C(=O)N3CCc4ccccc43)ccc2c1=O	0	0	0	?	0
Cc1cc(C)cc(OCc2ccc(C(=O)Nc3ccccc3F)o2)c1	0	0	-	0	?
CC(=O)OCC(=O)C1(O)CCC2C3CCC4C(OC(C)=O)C(=O)CCC4(C)C3C(=O)CC21C (configuration not stated)	0	0	-	-	-

Source: PubChem BioAssay
